Compounds with a hit are over-represented: about 3% of the library has one in this group of screens.
MITF TRPM1 inh – MITF TRPM1 promoter inhibition in SK-MEL-5 cells. 0.83% of 330,000 active. SK-MEL-5 TRPM1 promoter luciferase, 24 h. AID 488899. inhibition, % at 12.5 µM;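 active means mean inhibition across replicates of 60% or more, whatever share of single replicates reaches that level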
HIF-2a block – HIF-2a inhibition | 786-0 RCC cells HIF-2a reporter, luciferase luminescence, overnight | inhibition, % at 18.8 µM | 0.72% of 360,000 active | AID 624352;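 active means inhibition of the luminescence signal of 40% or more relative to plate controls, in a single-dose primary screen at 18.75 µM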
CF NFkB block – inhibitors of cystic fibrosis induced NF-kB | AID 588850 | KKLEB NF-kB-GFP reporter, PAF-induced, GFP fluorescence overnight | inhibition, % at 5 µM | 0.86% of 360,000 active;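 active means at least 50% inhibition at 5 µM, scaled per plate between neutral and stimulator controls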;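 further: PAF is a Pseudomonas aeruginosa culture filtrate used as stimulus; plate controls were PAF-stimulated DMSO wells for no effect and unstimulated DMSO wells for full effect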
ABHD5-PLIN5 inh – inhibitors of human ABHD5-perilipin-5 interaction; Q00G26+Q8WTS1; 0.78% of 360,000 active; inhibition, % at 4 µM; Split G. princeps luciferase complementation, luminescence, 4 h;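 active means inhibition above the mean inhibition across every tested compound plus 3 SD, cut at about 22% in these data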;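 further: 0% = DMSO only wells and the 100% control is not disclosed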
Target sequence (Q00G26 whole entry, looked up): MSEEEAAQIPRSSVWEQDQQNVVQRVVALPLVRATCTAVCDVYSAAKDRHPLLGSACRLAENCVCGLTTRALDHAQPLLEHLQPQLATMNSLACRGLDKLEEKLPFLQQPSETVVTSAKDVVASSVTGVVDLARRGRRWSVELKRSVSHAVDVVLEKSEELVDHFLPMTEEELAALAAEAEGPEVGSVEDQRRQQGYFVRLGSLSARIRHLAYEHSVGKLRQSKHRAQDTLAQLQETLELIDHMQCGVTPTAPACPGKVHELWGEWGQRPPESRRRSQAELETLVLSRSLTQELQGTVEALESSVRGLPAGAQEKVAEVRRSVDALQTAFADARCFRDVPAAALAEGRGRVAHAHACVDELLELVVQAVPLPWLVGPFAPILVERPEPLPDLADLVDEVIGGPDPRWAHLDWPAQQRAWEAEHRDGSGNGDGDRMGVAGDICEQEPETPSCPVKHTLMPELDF
Target sequence (Q8WTS1 whole entry, looked up): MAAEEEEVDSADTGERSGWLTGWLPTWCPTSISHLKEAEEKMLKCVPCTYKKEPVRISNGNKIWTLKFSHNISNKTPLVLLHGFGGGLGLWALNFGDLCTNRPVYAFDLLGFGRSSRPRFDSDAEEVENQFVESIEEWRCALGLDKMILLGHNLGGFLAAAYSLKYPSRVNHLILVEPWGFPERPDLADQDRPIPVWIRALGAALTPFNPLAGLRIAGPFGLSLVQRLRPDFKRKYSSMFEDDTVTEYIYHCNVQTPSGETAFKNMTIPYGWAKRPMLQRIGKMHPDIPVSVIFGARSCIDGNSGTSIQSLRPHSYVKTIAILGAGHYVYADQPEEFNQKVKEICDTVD
Peg3 promoter – reduces Peg3 promoter-driven luciferase expression in HeLa. HeLa PEG-Prom luciferase reporter, luminescence, overnight. inhibition, % at 20 µM. 1.7% of 360,000 active;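 active means inhibition of at least 50% at 20 µM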
KKLEB cytotox – CF airway cell cytotoxicity counter-screen; 0.36% of 360,000 active; KKLEB CF airway cells viability, ATPlite luminescence, overnight; hits give low values; cells stimulated with P. aeruginosa culture filtrate; activity change (cytotoxicity), % at 5 µM;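 active means corrected activity change at or below -50% at 5 µM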
Numbers without * were called inactive; . = no result shown.

SMILES	MITF TRPM1 inh	HIF-2a block	CF NFkB block	ABHD5-PLIN5 inh	Peg3 promoter	KKLEB cytotox
CNc1cc(C)c(C#N)c2nc3ccccc3n12	-12	10	-44	1	10	-11
COc1ccc(-n2cc(-c3ccc(C)cc3)[n+]3c2SCC3)cc1	71*	10	-12	2	14	8
CC(C)NC(=O)C1(C)CN(S(C)(=O)=O)CC(=O)N1CCc1ccccc1 (stereo unspecified)	.	6	.	-3	.	.
CCN(CC)c1ccc(NC(=O)CCCCCN2C(=O)c3ccccc3C2=O)cc1	13	12	-4	-10	10	-4
CCCc1cc(C(=O)Nc2ccc(OC)cc2[N+](=O)[O-])cs1	-50	-170	-5	-8	-174	4
COc1ccccc1N(C)S(=O)(=O)c1ccc(C(=O)Nc2ncc(C)s2)cc1	6	-2	3	-12	29	11
CCOC(=O)c1sc(NC(=O)Nc2ccccc2)cc1C	-106	-252	28	-1	-231	-51*
COc1ccc(C[C@H]2CN3C(=NC[C@@H]3C(C)C)N2CCNC(=O)CCC2CCCCC2)cc1	-21	-19	10	10	50	-11
CCCCN(C(=O)CCOc1ccc(OCC)cc1)c1c(N)n(Cc2ccccc2)c(=O)[nH]c1=O	.	13	-10	-9	0	17
CCOC(=O)CN1C(=O)S/C(=C/c2ccc(N3CCCCC3)o2)C1=O	2	-6	-4	14	-3	-2
COc1ccccc1N1C(=O)N(C(C)=O)C2C1Nc1ccccc1N2C (stereo unspecified)	69*	2	7	3	2	-7
CN(C)/C(=N\S(=O)(=O)c1ccc(Br)cc1)c1ccccc1	-3	8	-22	-2	-2	4
O=C(NC(c1ccc(-c2ccccc2)cc1)c1cnccn1)C1CCN(CCOc2ccc(F)cc2)CC1 (stereo unspecified)	.	-12	33	11	50*	-31
O=C(CCN1C(=O)/C(=C/c2ccccc2F)SC1=S)N[C@@H](CO)Cc1ccccc1	5	8	16	2	68*	-1
COc1ccccc1N1CCN(C(=O)c2cccc(S(=O)(=O)N3c4ccccc4CC3C)c2)CC1 (stereo unspecified)	7	11	38	4	78*	-7
COc1ccc(/C=C2\SC(=S)N(CCCC(=O)N3CCCCC3CCO)C2=O)cc1 (stereo unspecified)	25	83*	14	5	34	-12
CCCCn1c(=N)n(CC(O)c2ccccc2)c2ccccc21 (stereo unspecified)	-16	9	-6	3	8	6
COC(=O)Cn1c(=O)c(C(=O)CCl)c(N)n(Cc2ccccc2)c1=O	51	30	28	0	81*	5
O=[N+]([O-])c1cc([N+](=O)[O-])c2c(=Nc3ccccc3)n(-c3ccccc3)n(O)c2c1	61*	-14	-47	10	10	-4
O=C(CSc1nc2ccccc2c(=O)n1CCCO)Nc1ccc2c(c1)OCCO2	-4	-18	-23	7	-16	3
CC1Cc2ccccc2N1S(=O)(=O)c1cccc(C(=O)N2CCCCC2)c1 (stereo unspecified)	16	8	-4	-4	5	-10
Cc1ccc(CNC(=O)c2cc3c(=O)n4ccccc4nc3n(Cc3ccco3)c2=N)cc1	10	3	-1	30*	-8	-8
CC(C)C(NC(=O)C12CC3CC(CC(C3)C1)C2)C(=O)N/N=C/C1=C(N2CCOCC2)C(=C\c2ccc([N+](=O)[O-])cc2)/CC1 (stereo unspecified)	-6	5	91*	-7	30	-100*
c1ccc2c(c1)CC(N1CCCCC1)c1ccccc1S2 (stereo unspecified)	1	8	12	6	13	-5
Cc1ccccc1/C=N/Nc1ccnc2cc(Cl)ccc12	68*	-53	-57	-7	94*	-23
SMILES	MITF TRPM1 inh	HIF-2a block	CF NFkB block	ABHD5-PLIN5 inh	Peg3 promoter	KKLEB cytotox
COc1ccccc1CNc1nc(NCc2ccccc2OC)c2sccc2n1	.	17	7	3	58*	-11
COc1ccc2nc(NC(=O)C3CCN(S(=O)(=O)c4cccc5nsnc45)CC3)sc2c1	74*	18	44	6	81*	-6
CCCOc1ccc(-c2nnc(-c3ccncc3)o2)cc1	-42	-167	0	-2	-281	-53*
COc1cc2c(c(OC)c1OC)-c1ccc(N(C)CC(OC)OC)c(=O)cc1[C@@H](NC(C)=O)CC2	73*	26	42	-1	3	-10
Cc1ccc(S(=O)(=O)NCC(c2ccco2)S(=O)(=O)c2ccccc2)cc1 (stereo unspecified)	0	14	19	-13	0	1
S=C(NCc1ccccc1)C(=S)NCc1ccccc1	7	-81	6	-5	-37	-15
COCc1ccc(O)c2ncccc12	25	7	-26	1	1	5
COc1cccc(/C=C2\SC(=S)N(CCC(=O)NCCc3ccc(O)cc3)C2=O)c1	-2	29	13	-6	95*	-9
O=c1c2ccccc2sc2ccc(NCCCN3CCOCC3)cc12	-73	-257	-72	1	-275	11
COc1cc2[nH]c(=O)n(CCCCCC(=O)N3CCN(c4ccccc4)CC3)c(=O)c2cc1OC	-9	26	15	0	58*	-5
Oc1[nH]c(N=C2N=c3ccccc3=N2)c2ccccc12	27	-473	-15	-1	-144	-10
CCN1CCN(Cc2ccc(NC(=O)c3ccc(C)c(NC(=O)c4nccnc4N)c3)cc2C(F)(F)F)CC1	5	9	71*	4	81*	-19
O=S(=O)(CCSc1ccccn1)c1nc2ccccc2s1	11	17	32	14	60*	-35
CC1Sc2ccc(S(=O)(=O)CCC(=O)N3CCN(c4ccccc4F)CC3)cc2NC1=O (stereo unspecified)	14	11	4	-1	43	-13
CCC(=O)NC(c1ccc(C)cc1)c1cc([N+](=O)[O-])c2cccnc2c1O (stereo unspecified)	6	-1	2	7	53*	-4
CN(C)CCN1C(=O)c2cccc3cc([N+](=O)[O-])cc(c23)C1=O	84*	46*	-146	2	97*	-14
CCOC(=O)N1CCc2cc(OC)c(OC)c3c2c1cc1cc(OC)c(OC)cc13	22	-28	6	3	51*	-7
CCCCc1cc(=O)oc2c(CN3CCCC3)c(O)ccc12	7	5	-12	3	3	5
O=C(CN1C(=O)NC2(CCCCC2)C1=O)N1CCN(S(=O)(=O)c2cccc([N+](=O)[O-])c2)CC1	2	0	31	4	-12	6
Cc1cc(C(=O)N2CCC2(C)C(=O)Nc2ccc3[nH]ncc3c2)nn1C (stereo unspecified)	.	10	6	-8	-1	4
COc1ccc(C)cc1NC(=O)NC1CCCc2ccccc21 (stereo unspecified)	10	11	11	20	55*	2

Bioassay records from PubChem.
